PLK1 PBD inh = qHTS for Inhibitors of PLK1-PDB (polo-like kinase 1 - polo-box domain): Primary Screen. Potency, µM, actives largely listed as inhibitors. Plk1 PBD binding of FITC phosphopeptide, fluorescence polarization. Serine/threonine-protein kinase PLK1 (Homo sapiens), P53350. actives 2.8% (n = 360,000); note: series mostly up to about 57 µM; nearly all actives have a fitted effect of over 65% in size
GLS inhibitor = qHTS for Inhibitors of Glutaminase (GLS). Glutaminase kidney isoform, mitochondrial (Homo sapiens), O94925. GLS enzymatic activity, qHTS titration. Potency, µM (series often up to 45.5 µM), hits mostly inhibitors. actives 0.21% (n = 410,000)
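Two-point fluorescence kinetic (t0, 30 min RT) for hKGA; glutamate detected via glutamate oxidase–HRP–Amplex Red. Substrate: 1 mM L-glutamine solution; buffer 45 mM KH2PO4, pH 8.2.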
VDR inh = Inhibitors of the vitamin D receptor (VDR): qHTS; Vitamin D3 receptor (Homo sapiens), P11473; VDR-SRC2-3 peptide fluorescence polarization, 2 h; Potency, µM, usual class: inhibitors; actives 0.93% (n = 400,000)
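FP read-out; VDR + SRC2-3 coactivator peptide; 23 nl compound by pintool; 2 h RT incubation; reagents held at 4 deg C, protected from light.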
PKM2 activator = qHTS Assay for Activators of Human Muscle isoform 2 Pyruvate Kinase; actives 0.34% (n = 260,000); Pyruvate kinase PKM (Homo sapiens), P14618; Potency, µM (top dose mostly 57.5 µM), actives largely listed as activators; purified PKM2, Kinase-Glo ATP luminescence, activation; response scale: 0% is enzyme alone, no compound; note: nearly all actives have a fitted effect of over 55% in size
Target sequence (P14618 whole entry, looked up, canonical isoform): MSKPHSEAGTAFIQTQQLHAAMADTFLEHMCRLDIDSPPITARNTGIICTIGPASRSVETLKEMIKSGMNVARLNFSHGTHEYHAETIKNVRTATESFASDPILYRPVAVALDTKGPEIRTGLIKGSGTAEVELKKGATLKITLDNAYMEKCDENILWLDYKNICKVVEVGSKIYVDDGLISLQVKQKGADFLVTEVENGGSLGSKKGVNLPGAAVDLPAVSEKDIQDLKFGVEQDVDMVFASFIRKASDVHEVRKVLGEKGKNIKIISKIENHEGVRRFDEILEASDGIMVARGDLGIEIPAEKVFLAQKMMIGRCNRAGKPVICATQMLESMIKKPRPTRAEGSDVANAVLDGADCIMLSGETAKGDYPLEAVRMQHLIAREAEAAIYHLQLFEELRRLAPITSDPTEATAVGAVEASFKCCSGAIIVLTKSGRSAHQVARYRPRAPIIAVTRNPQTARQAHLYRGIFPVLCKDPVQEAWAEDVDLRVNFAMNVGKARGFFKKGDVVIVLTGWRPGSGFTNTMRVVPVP
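Purified hPK-M2 (>95%) run at intermediate activity with 0.1 mM ADP and 0.5 mM PEP in 50 mM imidazole pH 7.2, KCl, MgCl2; 1 h room temperature. ATP formed read by Kinase-Glo luminescence; normalized to uninhibited and no-enzyme controls.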
Mito fusion act = qHTS Assay for Small Molecule Inhibitors of Mitochondrial Division or Activators of Mitochondrial Fusion. S. cerevisiae fusion-defective mutant growth rescue, CellTiterGlo 48 h. Potency, µM (titrated, usually from 46.1 µM), hits mostly activators. actives 0.23% (n = 320,000). AID 485298, 2010; note: nearly all actives have a fitted effect of over 45% in size
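Read-out: ATP-based luminescence (CellTiterGlo, 10 min ambient) reporting growth of fusion-defective ts yeast after 48 hours at 37C on glycerol/ethanol YPEG medium in the presence of compound.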
GCN5L2 inh = qHTS Assay for Inhibitors of GCN5L2 | GCN5L2 HAT assay, ThioGlo1 CoA-SH fluorescence | actives 0.21% (n = 390,000) | Potency, µM (series often up to 58.9 µM), usual class: inhibitors | AID 504327, 2011
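Titration-based screen in which CoA formation is detected via maleimide probe ThioGlo1 (50uM) turning fluorescent on thiol reaction; substrates H3(1-25) 75uM and acetyl-CoA 70uM, GCN5L2 20nM, 20 min incubation at room temperature.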
Hits are given with their value; i = inactive; ? = inconclusive; nt = no result shown; [ ] = another dose, or the depositor's remark. This is a sample that favours compounds with a hit; in the whole collection about 3.4% have one here. Calls come from the whole dose curve; as a rule, active = well fitted curve in the direction sought with a large enough effect; inconclusive = small, poorly fitted or top-dose-only effect, or another doubt; inactive = no such curve, though single readings can be large; an effect the other way counts as inactive or inconclusive.

SMILES	PLK1 PBD inh	GLS inhibitor	VDR inh	PKM2 activator	Mito fusion act	GCN5L2 inh
c1ccc(C(NCc2cccnc2)(c2ccccc2)c2ccccc2)cc1	nt	nt	?	nt	i	?
O=C(COC(=O)CN1C(=O)C2CCCCC2C1=O)NCc1ccc(Cl)cc1Cl (stereo not given)	i	i	i	nt	i	i
Cc1ccc(CNC(=O)Cn2ccc3cc(S(=O)(=O)N4CCCC4)ccc32)o1	i	i	i	15.8µM	i	i
COc1ccc(C(=O)N2CCN(c3nc4cc(C)cc(C)c4cc3C#N)CC2)cc1	i	i	nt	nt	nt	nt
[N-]=[N+]=CC(=O)c1ccnc(C(=O)C=[N+]=[N-])c1	27µM	i	i	i	i	i
O=C(CCN1C(=O)/C(=C\C=C\c2ccccc2)SC1=S)Nc1ccccc1C(=O)O	30µM	i	?	i	i	i
CCN=C1S/C(=C\c2cc(OCC)c(O)cc2Br)C(=O)N1CC	i	i	i	i	7.1µM	i
COC(=O)[C@@H]1OC(c2ccccc2)O[C@H]1C(=O)OC	nt	nt	i	nt	nt	i
COc1ccc(/C=N/Nc2nc(-c3ccc(C)cc3)c(NC(C)=O)s2)cc1OC	i	i	i	10µM	i	i
O=C(Nc1ccccc1C(=O)Nc1ccccc1C(=O)O)c1ccccc1	?	i	i	nt	i	i
CCn1c(=NC(=O)c2ccc3c(c2)OCCO3)sc2c(C)ccc(OC)c21	nt	i	i	nt	nt	i
CCNc1ncc2nc(-c3ccc(F)cc3)c(=O)n(C[C@H]3CCCO3)c2n1	nt	nt	i	nt	nt	i
Cn1c(=O)n(C)c2cc(S(=O)(=O)NCc3ccccc3)ccc21	i	i	i	18µM	i	i
Nc1nc2n(n1)C(=O)CC(c1ccccc1)N2 (stereo not given)	27µM	i	i	i	i	i
Cc1cn(C(=O)c2ccccc2)c(=S)n1-c1ccc(Br)cc1	i	i	i	i	16µM	i
Cc1cc(C)nc(SCC(=O)NC2CCCC2)n1	i	i	i	i	i	i
N#CC(=C1C=CC(=NO)C(Cl)=C1)c1ccc(Cl)cc1	i	i	?	nt	nt	nt
CCOc1cccc(CN2CCCC(N3CCc4cc(OC)c(OC)cc4C3)C2)c1O (stereo not given)	i	i	i	i[11.5 µM]	i	i
COc1ccc(C(=O)C[n+]2ccccc2C)cc1	6µM	?	32µM	i	?	i
CCOC(=O)Cn1cc(/C=N/N2C(=O)C3C4C=CC(C4)C3C2=O)c2ccccc21 (stereo not given)	15µM	i	?	i	i	i
Cc1sc2ncnc(Nc3ccccc3)c2c1C	27µM	i	i	i	i	i
COc1ccc(CNS(=O)(=O)CCNC(=O)c2ccc(OC)cc2)cc1	i	i	i	nt	i	i
O=C(O)c1cccc(NC(=S)N/N=C/c2ccccc2OCc2ccc(Br)cc2)c1	24µM	i	?	i	i	?
CC(C)CSC1=NSC2=NC(=O)/C(=C\c3ccccc3)C(=N)N12	26.7µM	i	i	i	i	i
O=C(COC(=O)CSc1ccc(Cl)cc1)Nc1ccc2[nH]c(=O)[nH]c2c1	i	i	i	nt	nt	i
O=C(O)c1ccccc1NC(=O)c1ccccc1Nc1ccccc1	29.9µM	i	i	nt	i	?
O=C(C=Cc1ccccc1)c1ccc([N+](=O)[O-])cc1	i	i	10µM	nt	nt	nt
O=C(c1ccc2oc(Cc3ccc(Cl)cc3)nc2c1)N1CCCCC1CCO (stereo not given)	i	i	i	i	i	i
Cc1cccc(NC(=O)CSc2nnc(NC(=O)CN3CCCCC3)s2)c1	nt	nt	nt	i	i	i
